Data published in ChEMBL document CHEMBL3988442, “University of Dundee, Small-Polar-MMV Screening Library” (2021).
Screen size: about 48,000 compounds; about 13,000 (27%) showed an effect of 50% or more. This is one part of the list.

What follows are molecules tested on Wolbachia pipientis (assay: Anti-Wolbachia Cell-Based Screen). Conditions: 5 µM.
Format: functional
Design: scale not given: in the data most compounds retested in dose-response had high values

SMILES | Percent Effect [%]
CCS(=O)(=O)N1C[C@@H](Oc2ccccn2)[C@H]2OCCC[C@H]21.O=C(O)C(F)(F)F | -45.01
CN1CC2(CCCN(Cc3ccccc3OCC(=O)O)C2)OC1=O (stereo unspecified) | 0.6132
CN1CCC(N(Cc2ccccc2)C(=O)c2ccn3ccnc3c2)CC1 | 0.1453
CN(C)CCNC(=O)c1cc2n(n1)CCN(C(=O)CC(C)(C)C)C2 | 4.361
Cc1cc(N(C)CC2COc3ccccc3O2)nc(N)n1 (stereo unspecified) | -8.93
O=C(c1cocn1)N1CCC2(CC1)CC(OCC1CC1)CO2 (stereo unspecified) | 7.124
O=C(COC1CCCCC1)Nc1ccn(Cc2cccnc2)n1 | 3.333
O=C(NCCCn1cncn1)NCC(c1ccco1)N1CCCCC1 (stereo unspecified) | 9.107
Cc1nccn1-c1ccc(CNC(=O)c2ccc(O)nc2)cn1 | -3.999
Cc1nc2n(n1)CC(NCc1nc(C)c(C)o1)CC2 (stereo unspecified) | -8.158
Cc1nc(C)c(C(=O)Nc2cnn(CC(=O)NC3CCCC3)c2)s1 | 111.4
CN1N=C(C(=O)N2CCN(c3ncccc3Cl)CC2)CCC1=O | -3.997
CC(NC(=O)c1coc(COc2cccc(F)c2)n1)c1nnc(N)s1 (stereo unspecified) | -13.23
CC(c1ccccc1Cl)N(C(=O)CSCC(N)=O)C1CC1 (stereo unspecified) | -12.69
CCOCCCC(=O)NCc1ccnc(N2CCN(C)CC2)c1 | 8.829
Cn1ccc(C(=O)N2C[C@@H]3CN(CC4CC4)CCO[C@@H]3C2)n1.O=C(O)C(F)(F)F | -13.66
CNS(=O)(=O)c1cccc(CNC(=O)c2c(C)nn(C)c2C)c1 | -2.541
O=S(=O)(c1cccnc1)N1CCN(CCn2ccnc2)CC1 | 2.586
COc1cccc(N2CC3(CCN(c4ccncn4)C3)CC2=O)c1 (stereo unspecified) | -12.13
Cc1ccnc(OC[C@]23COC[C@H]2CN(C(=O)c2ncccn2)C3)n1 | 94.44
Cn1nnc2c1CCN(Cc1ccoc1)C2COCc1ccccc1.O=C(O)C(F)(F)F (stereo unspecified) | 14.93
CC(=O)NCCC(=O)NC1(c2ccc(Cl)c(Cl)c2)CC1 | 3.477

SMILES | Percent Effect [%]
Cc1ccccc1C(=O)N1C[C@@H]2OCCN(c3ncccn3)[C@@H]2C1.O=C(O)C(F)(F)F | 105.7
O=C(O)C(F)(F)F.O=C(O)C(F)(F)F.O=C(O)C(F)(F)F.c1cc(CN2C[C@@H]3OCCN(CCN4CCCC4)[C@@H]3C2)co1 | -5.454
Cn1ccc(CN2CCC(CO)CC2)cc1=O | -2.803
CCn1ccnc1CN1CCC(N(C)Cc2ncc(C)o2)C1 (stereo unspecified) | -2.074
CC(C)N1CCCC(C(=O)N2CCc3c(nc(CC4CC4)[nH]c3=O)C2)C1 (stereo unspecified) | 6.947
COc1ccc(-c2ccnc3nc(N4CCCC4)[nH]c(=O)c23)cc1OC | 143.1
CCn1c(C)nnc1CN(C)C1CCN(Cc2ccon2)C1 (stereo unspecified) | 7.959
CCc1cc(C(=O)N2CCCC2c2nc(C)c(CC)c(O)n2)on1 (stereo unspecified) | 110.9
CC(Cn1cncn1)NC(=O)Nc1ccc(COC2CCCC2)cc1 (stereo unspecified) | -11.48
CN(C)CCO[C@H]1CN(Cc2cccc(C#N)c2)[C@@H]2COC[C@H]12.O=C(O)C(F)(F)F.O=C(O)C(F)(F)F | -16.47
COc1ccc(Cl)cc1CS(=O)(=O)Cc1cc(C)on1 | 6.419
CCC(C)(C)NC(=O)Nc1nnc(-c2ccccn2)s1 | -10.26
CC(C)c1cccc(CSc2nnc(Cn3cncn3)o2)n1 | -1.93
CC(C)n1nc(CN2CCCC2)c2c1CN(CC1CC1)CC2.O=C(O)C(F)(F)F.O=C(O)C(F)(F)F | 114.1
CCOCCCC(=O)Nc1ccc(OCc2noc(C3CC3)n2)cc1 | 20.67
O=C1CCNc2cc3c(cc2CN1Cc1ccco1)OCO3 | 103.2
CC(C)N1CCC(c2cnc(-c3cncnc3)cn2)CC1 | 77.04
CC(C(=O)NCc1ccnc(Oc2ccc(F)cc2)c1)n1cncn1 (stereo unspecified) | -19.79
CCOCC1CN(S(=O)(=O)C2CC2)Cc2nn(C)cc21 (stereo unspecified) | -10.65
Cn1ccc(C(=O)NCc2ccc(N3CCCC3)nc2)cc1=O | -7.824
CN(c1ccncn1)C1CC2(CCN(C(=O)c3cncs3)C2)C1 (stereo unspecified) | 101.7
Cc1ccccc1CS(=O)(=O)CC(=O)NC1CCCCNC1=O (stereo unspecified) | 5.447

SMILES | Percent Effect [%]
Cc1cc(CC(=O)N2CCCC2c2nc(C(C)C)no2)on1 (stereo unspecified) | -3.815
CC(=O)N1N=C(c2ccccc2)OC1C(=O)N(C)CCc1ccccc1 (stereo unspecified) | 94.62
O=C(O)c1cc(-n2cc3c(n2)CCC3)cc(S(=O)(=O)N2CCOCC2)c1 | -7.127
CCC(CO)N(Cc1ccc(F)cc1)Cc1c(C)nn(C)c1Cl (stereo unspecified) | 108.6
Cc1cc(C(=O)N2CCC3(CC2)CC(c2cccnc2)C(=O)N3)no1.O=C(O)C(F)(F)F (stereo unspecified) | 102.9
CC(=O)NCC1CCN(c2cc(C(C)C)nc3ccnn23)CC1 | -0.4994
Cn1cnc(-c2ccc(F)cc2)c1NC(=O)CCNC(=O)C(C)(C)C | -6.706
CC(C)CC(=O)N1CCCn2cnc(CN3CCCC3=O)c2C1 | 1.077
O=C(NCc1cc[nH]n1)NCC(O)c1ccc(F)cc1F (stereo unspecified) | 2.33
O=C(c1ccsc1)N1CC(c2nc(-c3ccc[nH]c3=O)no2)C1 | -1.062
Cc1nccn1-c1cc(CNS(=O)(=O)N2CCCC(C)C2)ccn1 (stereo unspecified) | 1.62
CCSCC(C)NCc1ccccc1-n1ccnc1 (stereo unspecified) | 26.03
COCC1CN(C(=O)Cc2ccccn2)Cc2c1cnn2CC1CC1.O=C(O)C(F)(F)F.O=C(O)C(F)(F)F (stereo unspecified) | -11.65
CCS(=O)(=O)N1CCC(c2nnc(C(F)(F)F)o2)CC1 | -1.552
Cn1cc(C2CC(=O)NC23CCN(C(=O)c2cccnc2)CC3)cn1.O=C(O)C(F)(F)F (stereo unspecified) | 11.55
Cc1cc(=O)n(CCNS(=O)(=O)c2ccccc2)cn1 | 113.1
Fc1cnc(N2CCCn3c(CN4CCOCC4)nnc3C2)nc1.O=C(O)C(F)(F)F.O=C(O)C(F)(F)F | -2.409
O=C(CCn1nnc2ccccc2c1=O)N(CC1CCOC1)C1CC1 (stereo unspecified) | -7.506
COCCn1cc(NC(=O)NC(C)c2ccc(Cl)s2)cn1 (stereo unspecified) | 1.705
Cn1ccnc1CN1CCN(Cc2cc(C#N)ccc2F)CC1 | 0.8662
CC(C)c1ccc(-n2ncc(C(=O)NCC3COC(C)(C)O3)c2N)cc1 (stereo unspecified) | 161.1
Cc1ccc(C)c(C(C(=O)O)N2CCCN(Cc3ccccn3)CC2)c1 (stereo unspecified) | 19.25
